Measurements published in PubChem BioAssay.

What follows are compounds tested against Fibroblast growth factor 10 (Homo sapiens) (UniProt O15520) (assay: FGF10 binders on small-molecule microarrays, primary screen, biochemical, small-molecule microarray, 635 nm fluorescence (AID 1102)). Conditions: FGF10 binding, fluorescence 635 nm, higher = more signal.
Sequence of Fibroblast growth factor 10 (Homo sapiens) (O15520 whole entry, looked up): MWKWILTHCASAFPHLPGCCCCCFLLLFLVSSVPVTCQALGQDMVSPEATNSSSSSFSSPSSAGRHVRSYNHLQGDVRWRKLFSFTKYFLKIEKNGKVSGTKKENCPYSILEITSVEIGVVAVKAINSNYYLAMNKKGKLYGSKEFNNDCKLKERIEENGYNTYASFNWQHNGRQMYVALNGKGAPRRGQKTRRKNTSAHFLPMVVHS

SMILES	composite z-score
CN1C(=O)C2C=CC(C(O)COCc3ccccc3)N(N(c3ccccc3)c3ccccc3)C2C1=O (centres undefined)	0.126
COCCCNC(=O)[C@]1(CCS(=O)(=O)c2ccccc2)N=C(c2ccc(OCCCO)cc2)O[C@@H]1c1ccccc1N=[N+]=[N-]	1.16
O=C1C2C=CC(C(O)c3ccccc3)N(Nc3ccccc3F)C2C(=O)N1c1ccccc1 (centres undefined)	0.311
CCOC(=O)c1ccc(NC(=O)O[C@H]2[C@H](OC(=O)Nc3ccc4c(c3)OCO4)[C@@H](OC(=O)Nc3ccc4c(c3)OCO4)[C@@H](OC)O[C@@H]2CO)cc1	1.4
COc1ccc([Si](C)(C)[C@@H]2[C@@H](CC(=O)N3Cc4ccccc4C[C@H]3CO)O[C@]3(C(=O)N(C)c4ccccc43)[C@H]2C)cc1	1.15
O=C(NCC(F)(F)F)[C@@H]1c2ccccc2C(=O)N(Cc2ccccc2C(F)(F)F)[C@H]1c1ccc(CO)cc1	-0.141
OCC1CC(c2ccccc2)=NO1 (centres undefined)	0.0912
C=CCNC(=O)[C@@H]1[C@H]2C(=O)O[C@H](c3ccccc3)[C@H](c3ccccc3)N2[C@H](c2ccc(O)cc2)[C@@]12C(=O)N(C(=O)OCCOC)c1ccc(C#CC3(O)CCCCCC3)cc12	-1.72

The compounds below were run on glycogen synthase kinase-3 (GSK3A per assay name; protocol says GSK3B) (assay: GSK3 binders on small-molecule microarrays, primary screen, biochemical, small-molecule microarray, 635 nm fluorescence, GSK3A (AID 1103; note: the record names both GSK3A and GSK3B)). Conditions: small-molecule microarray binding, fluorescence 635 nm; higher = more signal.

SMILES	composite z-score
NC(=O)NCC#Cc1ccc2c(c1)[C@]1(C(=O)N2)[C@H](C(=O)O)[C@H]2C(=O)O[C@H](c3ccccc3)[C@H](c3ccccc3)N2[C@@H]1c1ccc(OCCO)cc1	-0.547
[N-]=[N+]=Nc1ccccc1C[C@]1(C(=O)N2CCOCC2)N=C(c2ccc(OCCCO)cc2)O[C@H]1c1ccccc1	1.29
COc1ccc(C#Cc2ccc3c(c2)[C@]2(C(=O)N3)[C@H](c3ccc(O)cc3)N3[C@H](c4ccccc4)[C@H](c4ccccc4)OC(=O)[C@H]3[C@@H]2C(=O)O)cc1	0.74
O=C1O[C@@H](c2ccccc2)[C@@H](c2ccccc2)N2[C@@H](c3ccc(OCCO)cc3)[C@]3(C(=O)Nc4ccccc43)[C@@H](C(=O)O)[C@H]12	-0.739
C=C(/C(=C/C[C@H](OC(C)=O)c1cccc(OCCO)c1)c1cnc2ccccc2c1)C(C)C	0.324
COc1ccc([Si](C)(C)[C@H]2[C@H](CCn3cc([C@H](O)c4ccccc4)nn3)O[C@@]3(C(=O)N(Cc4ccc(N5C(=O)c6cccc7cccc5c67)cc4)c4ccccc43)[C@@H]2C)cc1	-0.509
CCC(CC)C(O)C1C=CC2C(=O)N(c3ccccc3)C(=O)C2N1Nc1ccc(C(C)C)cc1 (centres undefined)	1.17
COC1OC[C@]2(C)[C@H]3C4=C(CN2C(=O)OC(C)(C)C)[C@H](C)C(CO)C(CO)C4CC[C@@H]13 (some centres undefined)	1.18
COC(=O)[C@@]1(Cc2ccccc2N=[N+]=[N-])N=C(c2ccc(OCCCO)cc2)O[C@H]1c1ccccc1N=[N+]=[N-]	0.65
CC1CC/C=C\[C@H]2OC34C=CCN(C(C)C)C(=O)[C@H]3N(CCCCCCO)C(=O)[C@@H]4C2C(=O)O1 (some centres undefined)	-1.22
COC(=O)[C@@]1(Cc2ccc(OC)cc2)[C@H]2c3cc(C(=O)N4CCCC4)n(Cc4cccc5ccccc45)c3C[C@H]2CN1C(=O)c1ccccc1	0.407
COc1ccc([Si](C)(C)[C@H]2[C@H](CC(=O)N(CCO)Cc3ccccc3)O[C@@]3(C(=O)N(Cc4cccc(N5CCOC5=O)c4)c4ccccc43)[C@@H]2C)cc1	0.616
Cc1cc(C)c(C(O)C2C=CC3C(=O)N(c4ccccc4)C(=O)C3N2Nc2ccc(C(C)C)cc2)c(C)c1 (centres undefined)	1.25
C=C(/C(=C/C[C@@H](OC(C)=O)c1cccc(OCCO)c1)c1cc(C(=O)OC)ccc1OC)C(C)C	-0.298
O=C1O[C@H](c2ccccc2)[C@H](c2ccccc2)N2[C@H]1[C@@H](C(=O)Nc1nc3ccccc3s1)[C@]1(C(=O)Nc3ccc(C#CC4(O)CCCCCC4)cc31)[C@H]2c1ccccc1OCCO	1.33
CN1C(=O)C2C=CC(C(O)C#Cc3ccccc3)N(Nc3ccccc3)C2C1=O (centres undefined)	1.31
C=CC[C@@]1(C(=O)N2CCOCC2)N=C(c2ccc(OCCCO)cc2)O[C@@H]1c1ccccc1CN=[N+]=[N-]	1.32
COc1cc(OC)c(C(O)C2C=CC3C(=O)N(C)C(=O)C3N2NC(=O)OC(C)(C)C)cc1Br (centres undefined)	1.33

SMILES	composite z-score
CC(C)(C)OC(=O)CC[C@]1(C(=O)NCc2ccccc2)N=C(c2ccc(OCCCO)cc2)O[C@H]1c1ccccc1CN=[N+]=[N-]	1.36
CCCCCCc1nc(C2CC2)cc2c1[Si](C(C)C)(C(C)C)O[C@H]2c1ccccc1	-0.213
COc1ccc(NC(=O)O[C@H]2[C@H](OC(=O)Nc3ccccc3)[C@H](OC(=O)Nc3ccccc3)[C@@H](OC)O[C@@H]2CO)cc1	1.07
COc1ccc([Si](C)(C)[C@@H]2[C@@H](CCO)O[C@]3(C(=O)N(Cc4ccc(N5CCCCC5=O)cc4)c4ccccc43)[C@H]2C)cc1	0.83
COC(=O)c1cn(C[C@@H](Cc2ccccc2)NC(=O)N[C@H](CO)CCc2oc(C(C)=O)c(C(=O)OC)c2C(=O)OC)nn1	0.895
C=C(CCCC)/C(=C/C[C@@H](OC(=O)c1ccncc1)c1ccccc1OCCO)c1cnc2ccccc2c1	1.15
O=C1NC(=O)C2C1C=CC(C(O)c1ccco1)N2Nc1ccccn1 (centres undefined)	0.03
C=CCC(OC(C)=O)[C@@H]1[C@@H](N(Cc2cc3ccccc3o2)C(=O)c2ccc(C)cc2)c2cc(OCCCO)ccc2N1C(=O)Cc1ccc(OC)cc1 (some centres undefined)	0.121
C=CCC(OC(C)=O)[C@@H]1[C@@H](N(Cc2ccc(-c3cccc(C(F)(F)F)c3)o2)C(=O)c2ccc(-c3ccccc3)cc2)c2cc(OCCCO)ccc2N1C(=O)c1ccc2ccccc2n1 (some centres undefined)	-0.587
CN1C(=O)C2C=CC(C(O)c3cccc(O)c3)N(Nc3ccccc3)C2C1=O (centres undefined)	-0.236
CN1C(=O)C2C=CC(C(O)COCc3ccccc3)N(N(c3ccccc3)c3ccccc3)C2C1=O (centres undefined)	-0.588
COCCCNC(=O)[C@]1(CCS(=O)(=O)c2ccccc2)N=C(c2ccc(OCCCO)cc2)O[C@@H]1c1ccccc1N=[N+]=[N-]	1.29
O=C1C2C=CC(C(O)c3ccccc3)N(Nc3ccccc3F)C2C(=O)N1c1ccccc1 (centres undefined)	-0.178
CCOC(=O)c1ccc(NC(=O)O[C@H]2[C@H](OC(=O)Nc3ccc4c(c3)OCO4)[C@@H](OC(=O)Nc3ccc4c(c3)OCO4)[C@@H](OC)O[C@@H]2CO)cc1	1.33
COc1ccc([Si](C)(C)[C@@H]2[C@@H](CC(=O)N3Cc4ccccc4C[C@H]3CO)O[C@]3(C(=O)N(C)c4ccccc43)[C@H]2C)cc1	1.3
O=C(NCC(F)(F)F)[C@@H]1c2ccccc2C(=O)N(Cc2ccccc2C(F)(F)F)[C@H]1c1ccc(CO)cc1	-0.677
OCC1CC(c2ccccc2)=NO1 (centres undefined)	0.0016
C=CCNC(=O)[C@@H]1[C@H]2C(=O)O[C@H](c3ccccc3)[C@H](c3ccccc3)N2[C@H](c2ccc(O)cc2)[C@@]12C(=O)N(C(=O)OCCOC)c1ccc(C#CC3(O)CCCCCC3)cc12	-1.44
